The results in this text go back to PubChem BioAssay AID2732 (Emory University Molecular Libraries Screening Center, 2010).

In all, about 220,000 compounds went through this assay and about 8,200 (3.7%) were called active.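 Rule for the calls: active = compounds that reduced the stress-induced luciferase reporter signal by more than about 70% of percent inhibition (limit read from the data); inactive = the rest.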 The full list was thinned out, with actives kept by preference.

This assay is described as follows: blockers of ER-stress CHOP reporter expression – cell-based, unfolded protein response, luciferase reporter, primary screen (AID 2732).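 Note: 0% = tunicamycin plus vehicle and 100% = wells without tunicamycin.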 The note with it: CHO-K1 CHOP-promoter luciferase, tunicamycin-induced, 15-18 h; at 10 µM; hits give high values. Background: Reporter assays use an easily measured gene product as a stand-in for the process of interest.
As a reminder, the inhibition is the change of the read-out against control, counted positive when it falls. In the case of `COc1ccc(C)cc1-n1nnnc1SCc1nc2ccccc2c(=O)[nH]1`, the inhibition was 12.6% (inactive).

With `COc1cc2[nH]c(=S)n(Cc3ccc(C)o3)c(=O)c2cc1OC`, the inhibition is 7.74% (inactive).

In the case of `Cc1ccc(NC(=O)c2sc3nc(N)c(C#N)cc3c2N)cc1`, the inhibition is -25.7% (inactive). Next, `CCOC(=O)c1cn(CC)c2cc(F)c(F)cc2c1=O`: -15.5% (inactive). With `CCNC(=S)N1CCN(c2ncccn2)CC1`, the inhibition is 6.67% (inactive). To `COc1ccc(-c2cc(C3CCN(c4ncccc4[N+](=O)[O-])CC3)[nH]n2)cc1` belongs 75.9% (active); to `c1csc(-c2nnc(COc3ncnc4sccc34)o2)c1`, 4.38% (inactive); to `O=C(NCc1cccnc1)Nc1cccc(NC(=O)NCc2cccnc2)c1F`, 7.4% (inactive). Turning to `Nc1nc(SCc2ccccc2Cl)n[nH]1`, the inhibition was 6.63% (inactive). For the compound `CCOC(=O)C1(S(=O)(=O)c2ccccc2)CCN(Cc2ccccc2)CC1`, the inhibition was -6.62% (inactive). Next, `CCOC(=O)c1cc(NC(=O)c2ccc(Cl)cc2)c(=O)oc1-c1ccccc1`: 77.2% (active); `O=C(Cn1cnc2c(nnn2Cc2ccc(F)cc2)c1=O)NCc1ccc2c(c1)OCO2`: 37.3% (inactive). With `Cn1c(=O)c2c(nc(NCc3ccccc3)n2CC(N)=O)n(C)c1=O`, the inhibition is 9.77% (inactive). To `Cc1cc2cc3c(cc2nc1SCC(=O)Nc1c(C)cccc1C)CCC3` belongs 79.2% (active). `Cc1cc(C)c(NC(=O)CN2C(=O)NC(Cc3ccccc3)C2=O)c(C)c1` (stereo unspecified): the inhibition was 11.3% (inactive). On to `COc1ccc(C(=O)Nc2ccccc2C(=O)N/N=C/c2ccccc2OC)cc1`, for which the inhibition is -12.8% (inactive). Consider `COc1cc(C(F)(F)F)nc2c(Br)c(C(C)(C)C)nn12`, for which the inhibition was 15% (inactive). To `CCc1nc2sc(C(=O)O)c(N)c2c2c1CCCC2` belongs 3.45% (inactive); to `Cc1ccc(S(=O)(=O)N2CCN(Cc3cccc(C)c3O)CC2)cc1`, 83% (active); to `O=C1CC2(CC(c3ccc(Cl)cc3)=NO2)C(=O)N1c1ccccc1` (stereo unspecified), 18.6% (inactive).

On to `Cc1ccc(S(=O)(=O)NC(=O)N2CCCN(Cc3ccc(F)cc3)CC2)cc1`, for which the inhibition was 9.07% (inactive). Turning to `Cc1nc(COc2cccc(Cl)c2)sc1C(=O)/C=C/N(C)C`, the inhibition is -1.3% (inactive).

For the compound `O=C(CN1CCOCC1)N/N=C/c1ccc(-c2ccc(Br)cc2)o1`, the inhibition was 32.5% (inactive). To `CCn1c(/C=C/c2ccc([N+](=O)[O-])o2)nc2ccccc2c1=O` belongs 5.31% (inactive); to `Cc1c(-c2ccccc2)n[nH]c1C(=O)N=Nc1c(O)[nH]c2ccccc12`, 106% (active); to `COc1ccc2nc(Nc3nc4ccc(NC(C)=O)cc4s3)sc2c1`, -58.2% (inactive).

As to `COc1c(C=O)c(CCN(C)C(=O)c2ccc(F)cc2)cc2c1OCO2`, the inhibition is -10.2% (inactive). Next, `Cc1ccc(-c2nnn(CC(=O)N(Cc3ccco3)C(C(=O)NC(C)(C)C)c3ccncc3)n2)o1` (stereo unspecified): 6.52% (inactive). To `Cc1onc(-c2ccccc2)c1C(=O)N=C(N)c1ccc(Cl)cc1` belongs 6.38% (inactive); to `CC(C)(C)n1nnnc1C(c1ccc(F)cc1)N1CCN(Cc2ccc3c(c2)OCO3)CC1` (stereo unspecified), 16.3% (inactive). As to `Clc1ccc2nc(-c3ccccc3)nc(C(Cl)Cl)c2c1`, the inhibition was 75.6% (active). For `O=S(=O)(NCCSc1ccccn1)c1ccc(Cl)cc1`, the inhibition is 15.3% (inactive). `Cc1ccc(NC(=O)C(C)c2cccc(C(=O)c3ccccc3)c2)cc1` (stereo unspecified): the inhibition was 19.2% (inactive). Turning to `CC(=O)Nc1cccc(-c2cnc3ccccc3n2)c1`, the inhibition is -21.7% (inactive).

`Nc1nc(O)c(CC(=O)O)s1`: the inhibition was 9.65% (inactive). For `CCCCc1nc(NCCN)c(C#N)c2c1CSC(C)(C)C2`, the inhibition is 101% (active).

For `O=C(Cc1csc(Nc2nc(=S)[nH]c3ccccc23)n1)NCCCN1CCN(c2cccc(Cl)c2)CC1`, the inhibition is 79.8% (active).

Take `Cn1c(=O)c(=O)n(C)c2cc(S(=O)(=O)NCCN3CCN(c4ccccc4F)CC3)ccc21`: the inhibition is 10.2% (inactive).

As for `COc1ccc(N=C(C)c2sc3ccccc3c2O)cc1`, the inhibition was 1.74% (inactive). Next, `S=C(NCCc1ccccc1)Nc1ccccc1`: -23.1% (inactive).

Turning to `Nc1ccc(C(=O)OCC(=O)NC2CCS(=O)(=O)C2)cc1[N+](=O)[O-]` (stereo unspecified), the inhibition is 3.77% (inactive). Next, `Cc1ncn2cc(-c3ccc(Cl)cc3Cl)[nH]c(=O)c12`: 13.6% (inactive); `CCN(CC)c1ccc(NC(=O)C2CCC(CNc3c(N4CCCC4)c(=O)c3=O)CC2)c(C)c1` (stereo unspecified): -9.36% (inactive). To `CCn1nc(C)c(NC(=O)/C=C/c2ccc(OC)c(COc3ccc(Br)cc3)c2)c1C` belongs 86.6% (active). On to `C=CCN1CC(C)/C(=N\O)CC1C` (stereo unspecified), for which the inhibition is -23.6% (inactive). To `O=C(N/N=C/C=C/c1ccccc1)C1CC1(c1ccccc1)c1ccccc1` (stereo unspecified) belongs 82.4% (active).

For `C/C(=N\OCC(=O)O)c1ccc(Cl)cc1`, the inhibition was -4.7% (inactive). Next, `CCN(CC)CCNCC(=O)Nc1ccc(Oc2ccccc2)cc1`: -16.4% (inactive). Next, `COc1cc(/C=C2/C(=O)NN(c3ccc(F)cc3)C2=O)cc([N+](=O)[O-])c1O`: 0.68% (inactive). As for `Cn1cccc1-c1nc2ccccc2n1C`, the inhibition is -2.65% (inactive). With `N/C(=N\S(=O)(=O)c1cc(C(F)(F)F)cc(C(F)(F)F)c1)c1cccs1`, the inhibition is 34.7% (inactive). To `O=C(Cc1nc2ccccc2[nH]c1=O)c1ccc(Cl)cc1` belongs -13.2% (inactive); to `Cc1ccc(O)c(NC(=S)NC(=O)COc2ccc(Br)cc2)c1`, 74.2% (active). To `Cc1ccc(-c2csc(NNC(=O)c3ccccc3)n2)cc1` belongs 21.4% (inactive).

As to `COC(=O)C1NN=C(C(=O)c2ccc(Br)cc2)C1c1cccc(Br)c1` (stereo unspecified), the inhibition was 75.1% (active). Next, `Cc1ccc(C)c(S(=O)(=O)N2CCN(CC(=O)Nc3ccc([N+](=O)[O-])cc3)CC2)c1`: 42% (inactive). Next, `O=C(Cn1c(=O)n(Cc2ccco2)c(=O)c2ccccc21)NCC1CCCO1` (stereo unspecified): 19% (inactive); `O=C(Nc1ccccc1N1CCCCC1)c1cccc(F)c1`: 76% (active). For the compound `CCn1c(CN2C(=O)CSc3ccccc32)n[nH]c1=S`, the inhibition was 11.5% (inactive).

Turning to `CC(=O)N1CCC(N(C(=O)Nc2ccc(Cl)cc2)C(C)C)CC1`, the inhibition was 15.3% (inactive). Take `O=C(N/N=C/c1ccc(OCc2ccccc2)cc1)c1ccc(O)cc1`: the inhibition was -37.6% (inactive).
